Compound activity: PubChem, The Scripps Research Institute Molecular Screening Center
M1 PAM parental – M1 PAM counterscreen hit in parental CHO-K1 cells | activation, % at 3 µM | ATP EC20, Fluo-8 calcium fluorescence; 0% at ATP EC20, 100% at ATP max | 0.02% of 360,000 active;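 active means activation above the run cutoff, the mean activation of all test compounds plus 3 SD, cut at about 40% in these data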;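 further: peak over basal fluorescence ratio in a 140 s read after ATP addition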
CHRM1 PAM – positive allosteric modulators of human M1 muscarinic receptor; 0.088% of 360,000 active; activation, % at 3 µM; CHO-K1 hM1, Fluo-8 calcium fluorescence, ACh EC20; 0% = ACh EC20, 100% = maximal ACh; P11229; in the data active means activation above about 19%, passing the limit was not always enough
Target sequence (P11229 whole entry, looked up): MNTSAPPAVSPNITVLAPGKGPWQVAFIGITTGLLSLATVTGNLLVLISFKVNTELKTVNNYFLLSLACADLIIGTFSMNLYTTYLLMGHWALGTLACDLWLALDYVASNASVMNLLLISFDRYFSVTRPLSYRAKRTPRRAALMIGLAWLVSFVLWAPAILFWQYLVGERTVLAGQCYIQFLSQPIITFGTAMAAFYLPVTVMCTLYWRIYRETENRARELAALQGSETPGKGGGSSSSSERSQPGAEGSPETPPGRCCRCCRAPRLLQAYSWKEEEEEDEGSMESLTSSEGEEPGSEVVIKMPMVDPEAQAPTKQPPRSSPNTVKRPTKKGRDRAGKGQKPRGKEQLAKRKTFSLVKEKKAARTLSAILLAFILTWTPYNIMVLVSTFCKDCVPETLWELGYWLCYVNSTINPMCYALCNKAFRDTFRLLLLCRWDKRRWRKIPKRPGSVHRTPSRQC
M1 ag parental – M1 agonist counterscreen hit in parental CHO-K1 cells; Fluo-8 calcium fluorescence; scaled to maximal ATP response, vehicle zero; 0.48% of 360,000 active; activation, % at 3 µM; in the data active means activation above about 15%;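 further: untransfected CHO-K1 host cells lacking M1 receptor as counterscreen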
CHRM1 agonist – activates human CHRM1 receptor | P11229 | CHO-K1 hM1, Fluo-8 calcium fluorescence, agonist mode; 0% DMSO, 100% acetylcholine EC100 | activation, % at 3 µM | 0.33% of 360,000 active | AID 588814;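 active means activation above the run's mean compound activation plus 3 SD, cut at about 16% in these data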;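 further: peak over basal fluorescence ratio within a 140 s kinetic read after compound addition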
CHO-K1 Ca antag – counter-screen for M1 antagonists: effect in parental CHO-K1 cells | inhibition, % at 3 µM | 0.6% of 360,000 active | ATP-induced calcium, Fluo-8 fluorescence;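 active means inhibition above a per-plate cutoff, the plate's mean sample inhibition plus 3 SD, cut at about 24% in these data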;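 further: 0% = DMSO plus EC80 ATP and 100% = DMSO alone without ATP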
M1 antag – antagonists of human M1 muscarinic receptor | P11229 | CHO-K1 hM1, Fluo-8 calcium fluorescence, ACh EC80 antagonist | inhibition, % at 3 µM | 1.3% of 360,000 active | AID 588852;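 active means percent inhibition above its own plate's cutoff, namely the mean of that plate's compound wells plus 3 SD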;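 further: peak over basal fluorescence ratio during 140 s after agonist addition; 0% = ACh EC80 plus DMSO and 100% = DMSO alone without agonist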
Numbers without * were called inactive. A selection: hits, their analogues and other compounds. The true share with any hit is near 2.3%.

How did COc1ccc(CN2CCCC(C(=O)c3cccc(OC(C)C)c3)C2)cc1Cn1cccn1 (stereo not drawn) do in these assays?
M1 PAM parental: 15.2; CHRM1 PAM: -24.1; M1 ag parental: 5.2; CHRM1 agonist: -4.8; CHO-K1 Ca antag: -11.9; M1 antag: 36.5*

How did O=C(N/N=C/c1ccc[nH]1)c1ccc([N+](=O)[O-])cc1 do in these assays?
M1 PAM parental: 15.7; CHRM1 PAM: -3.6; M1 ag parental: -0.3; CHRM1 agonist: -3.6; CHO-K1 Ca antag: -6.1; M1 antag: 1.8

Results for CC(C)CN1C(=S)SC(C)(C)C1n1oc(=O)n(-c2ccc(Cl)cc2)c1=O (stereo not drawn) ?
M1 PAM parental: 20.1; CHRM1 PAM: -30.1; M1 ag parental: 1.0; CHRM1 agonist: -7.7; CHO-K1 Ca antag: -13.0; M1 antag: 51.4*

Results for CCOC(=O)C1CCCN(c2c(NCc3ccco3)c(=O)c2=O)C1 (stereo not drawn) ?
M1 PAM parental: 22.2; CHRM1 PAM: 12.3; M1 ag parental: 0.1; CHRM1 agonist: 26.7*; CHO-K1 Ca antag: -2.5; M1 antag: -19.0

Results for O=C(CSc1ccc(Cl)cc1)NC1CCCC1 ?
M1 PAM parental: 21.5; CHRM1 PAM: 9.1; M1 ag parental: 0.1; CHRM1 agonist: -4.3; CHO-K1 Ca antag: -10.2; M1 antag: -8.2

How did Cc1ccc(C)n1CCN1CCN(CC(=O)Nc2ccc(S(N)(=O)=O)cc2)CC1 do in these assays?
M1 PAM parental: -5.0; CHRM1 PAM: -5.3; M1 ag parental: -0.4; CHRM1 agonist: -3.1; CHO-K1 Ca antag: 29.3*; M1 antag: 16.9

How did CN(Cc1ccccc1NS(=O)(=O)c1ccc2ccccc2c1)C1CCCCC1 do in these assays?
M1 PAM parental: 3.1; CHRM1 PAM: -4.6; M1 ag parental: 4.0; CHRM1 agonist: -7.2; CHO-K1 Ca antag: -10.9; M1 antag: 3.6

How did CN(c1ccccc1)c1ccc(/C=C/[N+](=O)[O-])cc1 do in these assays?
M1 PAM parental: 1.9; CHRM1 PAM: -8.3; M1 ag parental: 20.1*; CHRM1 agonist: 22.8*; CHO-K1 Ca antag: 28.2*; M1 antag: 64.0*

How did CC(C)=C(NC(=O)c1ccccc1Cl)C(=O)NCCc1nc2ccccc2[nH]1 do in these assays?
M1 PAM parental: 25.8; CHRM1 PAM: 13.1; M1 ag parental: 2.1; CHRM1 agonist: -2.0; CHO-K1 Ca antag: -8.1; M1 antag: -15.0

Results for COC(=O)C(CCSC)NC(=O)c1cc2c(n(-c3ccc(C)cc3)c1=O)CCCC2=O (stereo not drawn) ?
M1 PAM parental: 11.9; CHRM1 PAM: 9.3; M1 ag parental: 0.6; CHRM1 agonist: -7.9; CHO-K1 Ca antag: -1.0; M1 antag: -8.3

What do the screens show for `CCC(C)N(C)Cc1cccc(C2(O)CCN(S(=O)(=O)c3ccc(F)c(C)c3)CC2)c1` (stereo not drawn)?
M1 PAM parental: 5.3; CHRM1 PAM: -27.0; M1 ag parental: -0.3; CHRM1 agonist: -11.3; CHO-K1 Ca antag: -12.5; M1 antag: 81.4*

What do the screens show for `c1ccc(Cc2noc(CN3CCN(Cc4ccc5c(c4)OCO5)CC3)n2)cc1`?
M1 PAM parental: 4.1; CHRM1 PAM: -8.2; M1 ag parental: -0.3; CHRM1 agonist: -13.8; CHO-K1 Ca antag: -1.9; M1 antag: 4.3

What do the screens show for `Cc1cc(C)nc(NC(=NCCc2c[nH]c3ccccc23)NC(=O)Nc2ccc(Cl)c(Cl)c2)n1`?
M1 PAM parental: 16.6; CHRM1 PAM: 6.8; M1 ag parental: 0.3; CHRM1 agonist: -5.6; CHO-K1 Ca antag: -0.4; M1 antag: -6.2

What do the screens show for `CCOC(=O)c1cc2occc2n1Cc1c(F)cccc1Cl`?
M1 PAM parental: 17.5; CHRM1 PAM: 5.2; M1 ag parental: 0.0; CHRM1 agonist: -4.1; CHO-K1 Ca antag: -8.9; M1 antag: -14.2

How did CC(C)C(NC(=O)c1ccccc1)C(=O)N1CCN(C/C=C/c2ccccc2)CC1 (stereo not drawn) do in these assays?
M1 PAM parental: 6.4; CHRM1 PAM: -5.6; M1 ag parental: 0.0; CHRM1 agonist: -3.4; CHO-K1 Ca antag: -14.8; M1 antag: 5.5

Results for CN1/C(=C\C(=O)COC(=O)Cn2nnc(-c3ccccc3)n2)C(C)(C)c2ccccc21 ?
M1 PAM parental: -6.5; CHRM1 PAM: -11.3; M1 ag parental: 1.4; CHRM1 agonist: -1.4; CHO-K1 Ca antag: 24.0*; M1 antag: 9.2

How did O=C(N/N=C/c1cccc2ccccc12)c1cccnc1 do in these assays?
M1 PAM parental: 14.6; CHRM1 PAM: 10.0; M1 ag parental: 2.0; CHRM1 agonist: -2.1; CHO-K1 Ca antag: -4.1; M1 antag: -13.4

Results for CCOC(=O)C1(C)CCCN(C(=O)c2ccc(C)c(F)c2)C1 (stereo not drawn) ?
M1 PAM parental: 12.5; CHRM1 PAM: 1.2; M1 ag parental: 0.8; CHRM1 agonist: -8.0; CHO-K1 Ca antag: -8.6; M1 antag: -14.7

Results for NCCCCNCCCN ?
M1 PAM parental: 27.8; CHRM1 PAM: -28.8; M1 ag parental: 0.0; CHRM1 agonist: 79.3*; CHO-K1 Ca antag: -18.1; M1 antag: 62.0

What do the screens show for `CCCOc1ccc(-c2c(C(=O)N/N=C/c3ccc(C)cc3)nnn2-c2nonc2N)cc1`?
M1 PAM parental: 12.5; CHRM1 PAM: 8.1; M1 ag parental: 1.2; CHRM1 agonist: -2.5; CHO-K1 Ca antag: -2.5; M1 antag: -13.6

How did O=c1[nH]ccc2c(O)cccc12 do in these assays?
M1 PAM parental: 7.0; CHRM1 PAM: -9.5; M1 ag parental: -0.1; CHRM1 agonist: 27.4*; CHO-K1 Ca antag: 1.7; M1 antag: -21.6

What do the screens show for `C[C@H]1c2cccc(O)c2C(O)=C2C(=O)[C@]3(O)C(O)=C(C(N)=O)C(=O)[C@@H](N(C)C)[C@@H]3[C@@H](O)[C@@H]21`?
M1 PAM parental: -11.2; CHRM1 PAM: -12.2; M1 ag parental: 0.0; CHRM1 agonist: 25.0*; CHO-K1 Ca antag: 12.8; M1 antag: -4.7

What do the screens show for `O=C(Oc1ccccc1N1CCOCC1)c1ccccc1`?
M1 PAM parental: 16.8; CHRM1 PAM: 4.7; M1 ag parental: 0.9; CHRM1 agonist: -3.2; CHO-K1 Ca antag: -3.0; M1 antag: -10.6

What do the screens show for `Cc1c(OCC(=O)NCc2cccnc2)ccc2c3c(c(=O)oc12)CCCC3`?
M1 PAM parental: 5.2; CHRM1 PAM: -3.8; M1 ag parental: 0.5; CHRM1 agonist: -1.9; CHO-K1 Ca antag: -12.9; M1 antag: 3.0

How did Cc1cc(Br)ccc1NC(=O)CN(C)C(=O)C1CCN(C(=O)c2ccc(Cl)cc2)CC1 do in these assays?
M1 PAM parental: 9.7; CHRM1 PAM: 3.7; M1 ag parental: 1.4; CHRM1 agonist: -7.1; CHO-K1 Ca antag: -13.2; M1 antag: -1.7

What do the screens show for `COc1ccc(-c2noc(N3CCC(C(=O)NCCCN4CCC(C)CC4)CC3)n2)cc1`?
M1 PAM parental: 17.2; CHRM1 PAM: -21.2; M1 ag parental: 2.1; CHRM1 agonist: -11.8; CHO-K1 Ca antag: -22.4; M1 antag: 32.0*
